Screens: PubChem BioAssay, National Center for Advancing Translational Sciences (NCATS)
This excerpt belongs to a sample that is enriched for hits.
SARS PLpro yeast – blocks SARS-CoV papain-like protease in a yeast assay. S. cerevisiae expressing SARS-CoV PLpro, growth rescue. Potency, µM (doses to about 32.9 µM), usual class: activators. actives 0.19% (n = 330,000); note: nearly all actives have a fitted effect of over 55% in size
NS1 inh – influenza NS1 inhibition; Potency, µM (top dose mostly 46.1 µM); actives 0.4% (n = 270,000); AID 2326; note: actives are rising curves; nearly all actives have a fitted effect of over 50% in size
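OD600 was taken as the measure of yeast growth restored by compound in an NS1-expressing S. cerevisiae strain. Cells had been washed out of glucose medium and diluted 1:100 into galactose -URA medium, pH 6.0.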
LmPK inh – inhibitors of Leishmania mexicana pyruvate kinase; Q27686; purified LmPK, Kinase-Glo ATP luminescence, 1 h; Potency, µM (top dose mostly 57.5 µM), actives largely listed as inhibitors; actives 0.37% (n = 290,000); AID 1721; active = well fitted curve in the direction sought with a large enough effect; inconclusive = small, poorly fitted or top-dose-only effect, or another doubt; inactive = no such curve, though single readings can be large; an effect the other way counts as inactive or inconclusive
Target sequence (Q27686 whole entry, looked up): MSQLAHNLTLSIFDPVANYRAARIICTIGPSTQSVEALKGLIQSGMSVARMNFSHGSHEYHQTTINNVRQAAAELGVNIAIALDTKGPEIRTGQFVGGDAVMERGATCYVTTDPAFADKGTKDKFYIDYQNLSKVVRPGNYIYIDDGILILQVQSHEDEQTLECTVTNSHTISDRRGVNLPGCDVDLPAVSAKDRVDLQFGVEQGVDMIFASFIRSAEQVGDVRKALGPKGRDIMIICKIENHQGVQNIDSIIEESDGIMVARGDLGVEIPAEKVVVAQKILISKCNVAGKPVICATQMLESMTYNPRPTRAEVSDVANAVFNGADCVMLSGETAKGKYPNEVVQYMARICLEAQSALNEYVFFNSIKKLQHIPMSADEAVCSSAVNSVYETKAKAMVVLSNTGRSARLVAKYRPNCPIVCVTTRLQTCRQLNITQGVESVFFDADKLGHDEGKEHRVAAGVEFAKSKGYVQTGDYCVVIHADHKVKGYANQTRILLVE
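0.1 nM LmPK, 0.5 mM PEP, 0.1 mM ADP; 50 mM imidazole pH 7.2, 7 mM MgCl2, 50 mM KCl; 1 h RT. Kinase-Glo luminescence readout, normalized to no-enzyme (full inhibition) and uninhibited wells.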
Tb PYK inh – blocks Trypanosoma brucei pyruvate kinase | AID 624173 | actives 0.12% (n = 410,000) | TbPYK enzyme, Kinase-Glo Plus ATP luminescence, 45 min | Potency, µM (titrated, usually from 76.8 µM), usual class: inhibitors; active = well fitted curve in the direction sought with a large enough effect; inconclusive = small, poorly fitted or top-dose-only effect, or another doubt; inactive = no such curve, though single readings can be large; an effect the other way counts as inactive or inconclusive; note: nearly all actives have a fitted effect of over 50% in size
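Assay buffer: 50 mM TEA pH 7.2, 100 mM KCl, 10 mM MgCl2, 0.05% BSA, 0.01% Tween-20. Pyruvate kinase from T. brucei plus substrate met compound, then ADP (130 uM final). Luminescence was read post 45 min RT.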
Shiga inhibitor – inhibitors of Shiga toxin in Vero cells; actives 9.2% (n = 290,000); inhibition, % at 38.7 µM; Vero cells, Shiga toxin protein synthesis inhibition reporter; in the data active = inhibition mostly above about 28%, no sharp cut-off; inactive = mostly below about 43%
CHX counter – affects cycloheximide protein synthesis inhibition readout, counter-screen | cell reporter, cycloheximide protein synthesis inhibition counterscreen | max response, % | actives 12% (n = 300,000); in the data active = max response mostly above about 13%, no sharp cut-off; inactive = mostly below about 14%; note: read at 38.3 µM for the half of the compounds with a filed dose
NS1 inh valid – validation of influenza NS1 protein function inhibitors; shares compounds with NS1 inh; influenza NS1 function cell assay, 15-point titration; activity change, negative = inhibition, % at 32.9 µM; 1,400 tested, under 10 active; AID 492980
PR8 titer – influenza NS1 inhibitors: inhibition of influenza A/PR/8/34 replication | shares compounds with NS1 inh | MDCK infected influenza A/PR/8/34, virus titer TCID50; hits give low values | virus titer (log TCID50), log10 TCID50 at 5 µM | actives 30% (n = 95) | AID 504647; call rule not given here
Hits are given with their value. Unless noted, calls come from the whole dose curve.

How did CN1CCN(C(=O)CC2(CC(=O)O)CCCC2)CC1 do in these assays?
SARS PLpro yeast: inactive; LmPK inh: inactive; Tb PYK inh: inactive; Shiga inhibitor: inactive; CHX counter: inactive

Results for COc1ccccc1/C=N/NC(=O)c1nnn(-c2nonc2N)c1-c1cccs1 ?
SARS PLpro yeast: inactive; NS1 inh: 2.24µM; LmPK inh: inactive; Tb PYK inh: inactive; Shiga inhibitor: inactive; CHX counter: inactive; NS1 inh valid: inactive

What do the screens show for `CC(C)[C@H](Nc1ncnc2nc[nH]c12)C(=O)O`?
NS1 inh: inactive

How did CC(C)CNc1ncnc2c1ncn2[C@H]1CN(CCN2CCOCC2)C[C@@H](CO)O1 do in these assays?
Tb PYK inh: inactive

How did CC1CCC2(CC1)NC(=O)N(Cc1nc(-c3ccccc3)no1)C2=O (stereo unspecified) do in these assays?
SARS PLpro yeast: inactive; NS1 inh: 8.9µM; LmPK inh: inactive; Tb PYK inh: inactive; Shiga inhibitor: inactive; CHX counter: inactive; NS1 inh valid: inactive; PR8 titer: inactive

Results for O=C(NCCN1CCOCC1)c1cccn2c(=O)c3c4c(sc3nc12)CCCC4 ?
SARS PLpro yeast: inactive; NS1 inh: inactive; LmPK inh: inactive; Shiga inhibitor: inactive; CHX counter: inactive

What do the screens show for `COc1ccc(N2CC(NC(=O)c3ccc(OC(C)C)cc3)CC2=O)cc1` (stereo unspecified)?
Tb PYK inh: inactive

Results for COc1cc(C(=O)N/N=C(\C)Cn2nc([N+](=O)[O-])cc2C)ccc1O ?
SARS PLpro yeast: inactive; NS1 inh: inactive; LmPK inh: inactive; Tb PYK inh: inactive; Shiga inhibitor: inactive; CHX counter: inactive

What do the screens show for `Cc1nc2c(ccc3nc(NC(=O)c4ccc(S(=O)(=O)N(C)C)cc4)sc32)s1`?
SARS PLpro yeast: inactive; NS1 inh: inactive; LmPK inh: inactive; Tb PYK inh: inactive; Shiga inhibitor: inactive; CHX counter: inactive

What do the screens show for `CC1(C)Cc2c(C#N)c(N3CCN(C(=O)c4ccccc4)CC3)nc(-c3ccco3)c2CS1`?
SARS PLpro yeast: inactive; NS1 inh: 8.9µM; LmPK inh: inactive; Tb PYK inh: inactive; Shiga inhibitor: inactive; CHX counter: inactive; NS1 inh valid: inactive

Results for C[C@H](CO)N1C[C@H](C)[C@@H](CN(C)C)Oc2c(NS(=O)(=O)c3cccs3)cccc2C1=O ?
SARS PLpro yeast: inactive; Tb PYK inh: inactive

How did Cc1cc(NC(=O)c2cccc(S(=O)(=O)N(C)C)c2)n(-c2ccccn2)n1 do in these assays?
SARS PLpro yeast: inactive; NS1 inh: 12.6µM; LmPK inh: inactive; Tb PYK inh: inactive; Shiga inhibitor: inactive; CHX counter: inactive; NS1 inh valid: inactive

How did CCCCn1c(SCC(=O)N2c3ccccc3Sc3ccccc32)nc2c1c(=O)n(C)c(=O)n2C do in these assays?
SARS PLpro yeast: inactive; NS1 inh: 11µM; LmPK inh: inactive; Tb PYK inh: inactive; Shiga inhibitor: inactive; CHX counter: inactive; NS1 inh valid: inactive

Results for C=CCOc1cccc(C2/C(=C(\O)c3ccc4c(c3)OCCO4)C(=O)C(=O)N2CCN2CCOCC2)c1 (stereo unspecified) ?
SARS PLpro yeast: inactive; NS1 inh: inactive; LmPK inh: inactive; Tb PYK inh: inactive; Shiga inhibitor: inactive; CHX counter: inactive

Results for S=c1[nH]c2cc(Cl)c3cccnc3c2o1 ?
SARS PLpro yeast: inactive; NS1 inh: 3.98µM; LmPK inh: inactive; Tb PYK inh: inconclusive; Shiga inhibitor: inactive; CHX counter: inactive; NS1 inh valid: inactive

How did O=c1cc(O)nc2n1CCCS2 do in these assays?
SARS PLpro yeast: inactive; NS1 inh: 7.94µM; LmPK inh: inactive; Tb PYK inh: inactive; Shiga inhibitor: inactive; CHX counter: inactive; NS1 inh valid: inactive

What do the screens show for `C=C(C)CSc1nc2sc3c(c2c(=O)n1-c1ccccc1)CCN(C)C3`?
SARS PLpro yeast: inactive; NS1 inh: inconclusive; LmPK inh: inactive; Tb PYK inh: inactive; Shiga inhibitor: inactive; CHX counter: inactive

Results for CSc1nsc(SCc2ccc(Cl)cc2)n1 ?
SARS PLpro yeast: inactive; NS1 inh: inactive; LmPK inh: inactive; Tb PYK inh: inactive; Shiga inhibitor: inactive; CHX counter: inactive

What do the screens show for `CCC(C)Sc1nnc(Cc2cc(=O)[nH]c(=O)[nH]2)n1-c1ccc(F)cc1` (stereo unspecified)?
SARS PLpro yeast: inactive; NS1 inh: 8.91µM; LmPK inh: inactive; Tb PYK inh: inconclusive; Shiga inhibitor: inactive; CHX counter: inactive; NS1 inh valid: inactive

Results for COc1ccc(C2CC(c3cccs3)=NN2c2ccc(C=O)cc2)cc1 (stereo unspecified) ?
SARS PLpro yeast: inactive; NS1 inh: 11.2µM; LmPK inh: inactive; Tb PYK inh: inactive; Shiga inhibitor: 55.0; CHX counter: 45.9; NS1 inh valid: inactive

Results for NC(=O)/C(=C/c1ccco1)NC(=O)/C=C/c1ccccc1 ?
SARS PLpro yeast: inactive; NS1 inh: inactive; LmPK inh: inactive; Tb PYK inh: inactive; Shiga inhibitor: inactive; CHX counter: inactive

Results for Cc1ccc(C2=NN(CCC#N)C(=O)CO2)cc1 ?
SARS PLpro yeast: inactive; NS1 inh: inactive; LmPK inh: inactive; Tb PYK inh: inactive; Shiga inhibitor: inactive; CHX counter: inactive

What do the screens show for `O=C1c2ccccc2C(=O)N1c1ccc(-c2nc3ccccc3o2)cc1`?
SARS PLpro yeast: inactive; NS1 inh: inactive; LmPK inh: inactive; Shiga inhibitor: inactive; CHX counter: inactive

What do the screens show for `Cc1cc(C)c(OCCCON2C(=O)CCC2=O)c(Br)c1`?
SARS PLpro yeast: inactive; NS1 inh: inactive; LmPK inh: inactive; Tb PYK inh: inactive; Shiga inhibitor: inactive; CHX counter: inactive

How did CC1CCCC(NC(=O)/C=C/c2c(F)cccc2Cl)C1C (stereo unspecified) do in these assays?
Tb PYK inh: inactive

How did COC(=O)CSc1nc2ccccc2o1 do in these assays?
SARS PLpro yeast: inactive; NS1 inh: inactive; LmPK inh: inactive; Tb PYK inh: inactive; Shiga inhibitor: inactive; CHX counter: inactive

How did O=C(Nc1nnc(S(=O)(=O)N2CCN(c3ccc(F)cc3)CC2)s1)c1ccccc1 do in these assays?
SARS PLpro yeast: inactive; NS1 inh: 2.2µM; LmPK inh: inactive; Tb PYK inh: inactive; Shiga inhibitor: inactive; CHX counter: inactive; NS1 inh valid: inactive
